According to PubChem BioAssay (NCI):
This is part of a sample that, as a whole, favours compounds with a hit. Of some 83,000 tested, about 20% had one in any assay.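 Note: values are percent growth. 100 is the growth of untreated cells, values between 100 and 0 indicate rising inhibition; between -100 and 0 indicates cell death.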 Active and inactive are the calls of the source. The calls were made as follows: active = growth percent below 10; inactive = the rest.

What was measured:
Assay in all cases: NCI-60 one-dose screen, 48 h (100 = growth as untreated, 0 = no growth, -100 = all killed)
Conditions in all cases: 10 µM unless noted
NCI-H23 lung = tested on: NCI-H23 lung
NCI-H226 lung = tested on: NCI-H226 lung
NCI-H322M lung = tested on: NCI-H322M lung
HOP-62 NSCLC = tested on: HOP-62 NSCLC
NCI-H460 lung = tested on: NCI-H460 lung
NCI-H522 lung = tested on: NCI-H522 lung
A549/ATCC NSCLC = tested on: A549/ATCC NSCLC
786-0 renal = tested on: 786-0 renal
COLO 205 colon = tested on: COLO 205 colon
DU-145 prostate = tested on: DU-145 prostate
K-562 leukemia = tested on: K-562 leukemia
MALME-3M melanoma = tested on: MALME-3M melanoma
MDA-MB-231 breast = tested on: MDA-MB-231 breast
RXF 393 renal = tested on: RXF 393 renal
SF-268 CNS = tested on: SF-268 CNS
SF-295 CNS = tested on: SF-295 CNS
SF-539 CNS = tested on: SF-539 CNS
UACC-257 melanoma = tested on: UACC-257 melanoma
M14 melanoma = tested on: M14 melanoma

Measured: growth

COc1ccc(-c2nc(SCCC(C)C)nc(Nc3ccc(C(=O)O)cc3)c2C#N)cc1
active: MALME-3M melanoma -52%
inactive: NCI-H23 lung 92.4% | NCI-H226 lung 91.4% | NCI-H322M lung 88.1% | HOP-62 NSCLC 95.7% | NCI-H460 lung 89.5% | NCI-H522 lung 69.2% | A549/ATCC NSCLC 67.2% | 786-0 renal 97% | COLO 205 colon 104% | DU-145 prostate 93.2% | K-562 leukemia 67.8% | MDA-MB-231 breast 98% | RXF 393 renal 90.1% | SF-268 CNS 89.4% | SF-295 CNS 80.5% | SF-539 CNS 91.3% | UACC-257 melanoma 95.2% | M14 melanoma 102%

O=C1/C(=C/c2ccccc2)SC(=Nc2ccccc2)N1Nc1ccccc1
active: NCI-H226 lung -40.1% | NCI-H460 lung -25.2% | NCI-H522 lung -5.53% | 786-0 renal -31.4% | COLO 205 colon 0.201% | K-562 leukemia 4.55% | MALME-3M melanoma -14.6% | RXF 393 renal -58% | SF-539 CNS 5.85% | M14 melanoma -59.3%
inactive: NCI-H23 lung 13.8% | NCI-H322M lung 26.9% | HOP-62 NSCLC 39.4% | A549/ATCC NSCLC 15.5% | DU-145 prostate 22% | MDA-MB-231 breast 12.1% | SF-268 CNS 26.9% | SF-295 CNS 16.2% | UACC-257 melanoma 10.5%

Nc1nc(NC2CC2)cc(-c2cccc(Cl)c2Cl)n1
inactive: NCI-H23 lung 71.7% | NCI-H226 lung 92.3% | NCI-H322M lung 101% | HOP-62 NSCLC 47.1% | NCI-H460 lung 27.6% | A549/ATCC NSCLC 32.6% | 786-0 renal 69.2% | COLO 205 colon 44.1% | DU-145 prostate 78.3% | K-562 leukemia 18.9% | MALME-3M melanoma 64.4% | MDA-MB-231 breast 66.8% | RXF 393 renal 73.3% | SF-268 CNS 67.6% | SF-295 CNS 55.7% | SF-539 CNS 55.7% | UACC-257 melanoma 49.8% | M14 melanoma 18.3%
active: NCI-H522 lung 3.95%

O=C1N(Cc2ccccc2Cl)c2ccccc2C12NN=C(c1ccccc1)S2 (configuration not stated)
inactive: NCI-H23 lung 54.8% | NCI-H226 lung 67.5% | NCI-H322M lung 56.5% | HOP-62 NSCLC 61.2% | NCI-H460 lung 17.5% | NCI-H522 lung 75.6% | A549/ATCC NSCLC 53.4% | 786-0 renal 73.7% | COLO 205 colon 100% | DU-145 prostate 61.9% | K-562 leukemia 43.1% | MALME-3M melanoma 82.8% | MDA-MB-231 breast 72.8% | RXF 393 renal 75.1% | SF-268 CNS 51.7% | SF-295 CNS 41% | SF-539 CNS 66.3% | UACC-257 melanoma 87.6%

CCCCc1nc(Cl)c(C2CC(c3ccc(S(N)(=O)=O)cc3)=NN2c2ccc(C#N)cc2)[nH]1 (configuration not stated)
inactive: NCI-H23 lung 98.5% | NCI-H226 lung 79.6% | NCI-H322M lung 81.3% | HOP-62 NSCLC 90.5% | NCI-H460 lung 95.5% | NCI-H522 lung 68% | A549/ATCC NSCLC 94.6% | 786-0 renal 84.6% | COLO 205 colon 87.8% | DU-145 prostate 104% | K-562 leukemia 69.5% | MALME-3M melanoma 105% | MDA-MB-231 breast 88% | RXF 393 renal 81.1% | SF-268 CNS 91.9% | SF-295 CNS 97.9% | SF-539 CNS 99.9% | UACC-257 melanoma 86.2% | M14 melanoma 88.1%

CCOC(=O)CCN(CCC(=O)OCC)c1ccccc1
inactive: NCI-H23 lung 101% | NCI-H226 lung 98.4% | NCI-H322M lung 110% | HOP-62 NSCLC 86% | NCI-H460 lung 111% | NCI-H522 lung 89.8% | A549/ATCC NSCLC 99.6% | 786-0 renal 105% | COLO 205 colon 93.7% | DU-145 prostate 111% | K-562 leukemia 121% | MALME-3M melanoma 120% | MDA-MB-231 breast 111% | RXF 393 renal 81.3% | SF-268 CNS 93.6% | SF-295 CNS 107% | SF-539 CNS 92.4% | UACC-257 melanoma 96.4% | M14 melanoma 86.6%

O=C(c1ccccc1)c1cccc(C(Br)Br)c1
inactive: NCI-H23 lung 92.8% | NCI-H226 lung 101% | NCI-H322M lung 95.1% | HOP-62 NSCLC 86.7% | NCI-H460 lung 66.4% | NCI-H522 lung 66% | A549/ATCC NSCLC 86.9% | 786-0 renal 100% | COLO 205 colon 96.6% | DU-145 prostate 93.7% | K-562 leukemia 46.4% | MALME-3M melanoma 88.9% | MDA-MB-231 breast 103% | RXF 393 renal 95.7% | SF-268 CNS 95.5% | SF-295 CNS 76.2% | SF-539 CNS 95.2% | UACC-257 melanoma 105% | M14 melanoma 72.1%

COc1ccc2c(c1)C1=NN(C(=O)CO)[C@H](c3ccc(OC(F)(F)F)cc3)[C@@H]1CC2
active: RXF 393 renal -19.9%
inactive: NCI-H23 lung 92.2% | NCI-H226 lung 84.5% | NCI-H322M lung 130% | HOP-62 NSCLC 97.4% | NCI-H460 lung 103% | NCI-H522 lung 82.6% | A549/ATCC NSCLC 89.3% | 786-0 renal 103% | COLO 205 colon 110% | DU-145 prostate 105% | K-562 leukemia 102% | MALME-3M melanoma 101% | MDA-MB-231 breast 94.7% | SF-268 CNS 94.8% | SF-295 CNS 90.4% | SF-539 CNS 93.2% | UACC-257 melanoma 123% | M14 melanoma 115%

CCCCCCCCN(CCCCCCCC)C(=O)CCl
inactive: NCI-H23 lung 70.6% | NCI-H226 lung 96.8% | NCI-H322M lung 108% | HOP-62 NSCLC 113% | NCI-H460 lung 102% | A549/ATCC NSCLC 114% | 786-0 renal 80.6% | COLO 205 colon 108% | DU-145 prostate 110% | K-562 leukemia 105% | MALME-3M melanoma 84.8% | MDA-MB-231 breast 104% | RXF 393 renal 103% | SF-268 CNS 99% | SF-295 CNS 106% | SF-539 CNS 106% | UACC-257 melanoma 112% | M14 melanoma 104%
active: NCI-H522 lung -50.5%

CCN(CC)CCNC(=O)n1cc(-c2ccncc2)c(-c2ccc(Cl)c(OC)c2)n1
inactive: NCI-H23 lung 98% | NCI-H226 lung 61.5% | NCI-H322M lung 118% | HOP-62 NSCLC 66.8% | NCI-H460 lung 104% | NCI-H522 lung 81.9% | A549/ATCC NSCLC 77.5% | 786-0 renal 72% | COLO 205 colon 70.1% | DU-145 prostate 97.8% | K-562 leukemia 85.9% | MALME-3M melanoma 114% | MDA-MB-231 breast 79.5% | RXF 393 renal 85.3% | SF-268 CNS 67.9% | SF-295 CNS 97.7% | SF-539 CNS 75% | UACC-257 melanoma 93.1% | M14 melanoma 78.6%

CC(=O)Oc1ccccc1C(=O)Nc1ncc([N+](=O)[O-])s1
active: NCI-H23 lung 6.3% | NCI-H522 lung -15.9% | 786-0 renal -11.4% | K-562 leukemia -8.68% | MALME-3M melanoma -10.6% | SF-295 CNS 9.28%
inactive: NCI-H226 lung 63.5% | NCI-H322M lung 10.8% | HOP-62 NSCLC 67.1% | NCI-H460 lung 13.4% | A549/ATCC NSCLC 51.2% | COLO 205 colon 93.2% | DU-145 prostate 32.1% | MDA-MB-231 breast 26.9% | RXF 393 renal 54.5% | SF-268 CNS 18.7% | SF-539 CNS 39.5% | UACC-257 melanoma 39.2% | M14 melanoma 14.6%

CN(C)c1nc(-c2ccco2)n2nc(-c3ccc(Cl)cc3)cc2n1
inactive: NCI-H23 lung 77.5% | NCI-H226 lung 52% | NCI-H322M lung 69.8% | HOP-62 NSCLC 38% | NCI-H460 lung 27.7% | NCI-H522 lung 71.5% | A549/ATCC NSCLC 49.6% | 786-0 renal 43.4% | COLO 205 colon 67.6% | DU-145 prostate 77% | K-562 leukemia 67.4% | MALME-3M melanoma 98.6% | MDA-MB-231 breast 54.3% | RXF 393 renal 51% | SF-268 CNS 66.6% | SF-295 CNS 56% | SF-539 CNS 63.4% | UACC-257 melanoma 98.7% | M14 melanoma 87%

COc1ccc(C(=O)OC2C(OC3C(O)COC(O[C@H]4C[C@H]5[C@@H]6CC=C7C[C@@H](O)CC[C@]7(C)[C@H]6CC[C@]5(C)[C@H]4[C@H](C)C(=O)CCC(C)C)C3OC(=O)C(C)C)OCC(O)C2O)cc1 (some centres not stated)
inactive: NCI-H23 lung 43.1% | NCI-H226 lung 10.9% | NCI-H322M lung 58.6% | A549/ATCC NSCLC 16.1% | DU-145 prostate 38.4% | MDA-MB-231 breast 36.5%
active: HOP-62 NSCLC -14.2% | NCI-H460 lung 0.329% | NCI-H522 lung -46.1% | 786-0 renal -1.64% | COLO 205 colon -47.9% | K-562 leukemia -29.8% | MALME-3M melanoma 6.67% | RXF 393 renal -59.4% | SF-268 CNS -9.13% | SF-295 CNS -60.5% | SF-539 CNS -66.2% | UACC-257 melanoma -50% | M14 melanoma -61.4%

CCOC(OCC)c1cnc2nc(NC(C)=O)[nH]c(=O)c2n1
inactive: NCI-H23 lung 102% | NCI-H226 lung 107% | NCI-H322M lung 101% | HOP-62 NSCLC 120% | NCI-H460 lung 104% | NCI-H522 lung 98.8% | A549/ATCC NSCLC 99.7% | 786-0 renal 97.5% | COLO 205 colon 121% | DU-145 prostate 107% | K-562 leukemia 104% | MALME-3M melanoma 89.8% | MDA-MB-231 breast 104% | RXF 393 renal 110% | SF-268 CNS 112% | SF-295 CNS 109% | SF-539 CNS 108% | UACC-257 melanoma 109% | M14 melanoma 100%

O=C1CCCN1C1CCN2CCCc3cccc1c32 (configuration not stated)
inactive: NCI-H23 lung 105% | NCI-H226 lung 111% | NCI-H322M lung 114% | HOP-62 NSCLC 97% | NCI-H460 lung 110% | NCI-H522 lung 84.2% | A549/ATCC NSCLC 107% | 786-0 renal 101% | COLO 205 colon 110% | DU-145 prostate 119% | K-562 leukemia 109% | MALME-3M melanoma 94.2% | MDA-MB-231 breast 101% | RXF 393 renal 128% | SF-268 CNS 112% | SF-295 CNS 110% | SF-539 CNS 101% | UACC-257 melanoma 111%

C=CCN(CC#N)CC=C
inactive: NCI-H23 lung 106% | NCI-H226 lung 95.5% | NCI-H322M lung 106% | HOP-62 NSCLC 98.5% | NCI-H460 lung 115% | NCI-H522 lung 97.7% | A549/ATCC NSCLC 101% | 786-0 renal 107% | COLO 205 colon 113% | DU-145 prostate 112% | K-562 leukemia 102% | MALME-3M melanoma 109% | MDA-MB-231 breast 111% | RXF 393 renal 112% | SF-268 CNS 114% | SF-295 CNS 108% | SF-539 CNS 102% | UACC-257 melanoma 99.5% | M14 melanoma 102%
